Reference: PubChem BioAssay (EPA / NIEHS)
“And” between values parts separate entries of the source, which are not always exact repeats. Identical values can stand only once. Inconclusive results are not listed. Some structures have more than one record in an assay (separate samples or runs), and their calls can disagree. The source made the active and inactive calls. The calls were made as follows, unless noted: active = hit-call score of the fitted dose curve at least 0.9, where 1 is the maximum; inactive = score below 0.9.

How the values were obtained:
[1] = biological target: Estrogen receptor (Homo sapiens) (UniProt P03372); test: CCTE_Deisenroth_AIME_384WELL_LUC_Inactive: CCTE's 384-well Estrogen Receptor Transactivation Assay without AIME metabolic competence (ERTA luciferase; metabolism negative), Deisenroth Lab (AID 2284038; active = hit-call score of the fitted dose curve at least 0.9, where 1 is the maximum;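 also: VM7Luc4E2 breast cells given medium preincubated 2 h with S9-free microspheres; hits raise estrogen receptor luciferase signal so potencies reflect agonists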)
Sequence of Estrogen receptor (Homo sapiens) (P03372 whole entry, looked up): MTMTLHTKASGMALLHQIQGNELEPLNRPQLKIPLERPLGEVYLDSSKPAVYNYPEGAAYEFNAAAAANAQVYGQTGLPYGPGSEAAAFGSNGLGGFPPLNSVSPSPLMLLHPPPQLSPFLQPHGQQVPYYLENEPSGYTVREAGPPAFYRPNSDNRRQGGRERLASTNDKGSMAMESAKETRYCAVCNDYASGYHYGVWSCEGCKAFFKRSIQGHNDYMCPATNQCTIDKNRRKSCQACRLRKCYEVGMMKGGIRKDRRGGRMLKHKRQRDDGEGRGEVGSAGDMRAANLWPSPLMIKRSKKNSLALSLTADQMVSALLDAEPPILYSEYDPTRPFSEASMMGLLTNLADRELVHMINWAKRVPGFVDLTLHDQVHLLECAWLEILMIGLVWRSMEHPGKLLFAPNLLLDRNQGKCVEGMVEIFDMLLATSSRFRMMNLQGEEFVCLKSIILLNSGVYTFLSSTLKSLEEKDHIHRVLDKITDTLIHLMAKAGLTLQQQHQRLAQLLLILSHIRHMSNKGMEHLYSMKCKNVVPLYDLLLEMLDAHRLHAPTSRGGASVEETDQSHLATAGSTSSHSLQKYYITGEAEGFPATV
Procedure, shortened: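 Chemicals (10-point series, 0.002 - 200 uM) were incubated 2 hours with alginate-water microsphere lids lacking S9, then the conditioned medium was transferred to VM7Luc4E2 breast cells for 24 hour. Luciferase induction was read by bioluminescence, fitted upward relative to 17beta-estradiol.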

[2] = biological target: Estrogen receptor (Homo sapiens) (UniProt P03372); test: CCTE_Deisenroth_AIME_384WELL_LUC_Shift: CCTE's 384-well Estrogen Receptor Transactivation Assay with AIME metabolic competence data shift (ERTA luciferase; difference in metabolism positive and negative), Deisenroth Lab (AID 2284041);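 also: shift is response with S9 minus without S9 so positive means metabolism raised ER signal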
Procedure, shortened: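 Here, parent compounds undergo 2 h phase I metabolism by PB/BNF-induced rat S9 before 24 h transactivation in VM7Luc4E2 cells; the curve models S9-positive minus S9-negative response over a 10-point series.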

[3] = CCTE_Shafer_MEA_dev_burst_rate: CCTE's Neural Network Formation Assay for Burst Rate, Shafer Lab (AID 2284042);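 as to AC50: potency for loss of burst rate below DMSO control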
Procedure, shortened: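 Exposure ran continuously over 12 days of network development in rat cortical cultures, with compound refreshed during full media changes on DIV 5 and 9. Single-electrode bursts per recording time, well-mean over active electrodes, trapezoidal AUC across days 5–12, fitted downward relative to DMSO.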

[4] = CCTE_Shafer_MEA_dev_bursting_electrodes_number: CCTE's Neural Network Formation Assay for Number of Bursting Electrodes, Shafer Lab (AID 2284043; active = hit-call score of the fitted dose curve at least 0.9, where 1 is the maximum;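 also: potency is for loss of bursting electrodes relative to DMSO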)
Procedure, shortened: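 Primary rat cortical neurons were cultured on PEI-coated 48-well MEA plates (16 electrodes/well) and exposed from plating through day 12, with compound renewed at feeds on DIV 5 and 9. Electrodes bursting ≥1 per 2 min were counted on DIV 5, 7, 9, 12; trapezoidal AUC taken.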

[5] = CCTE_Shafer_MEA_dev_per_burst_interspike_interval: CCTE's Neural Network Formation Assay for Burst Interspike Interval, Shafer Lab (AID 2284044);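 also: mean spike spacing inside bursts as AUC over recordings on days 5 7 9 12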;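 as to AC50: potency for a decrease of within-burst interspike interval below DMSO level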
Procedure, shortened: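 Primary rat cortical neurons on 48-well MEA plates, exposed from day 0 through day 12, treatment renewed at DIV 5 and 9. Within-burst interspike interval recorded days 5, 7, 9, 12, well-averaged, summarised as AUC; negative fit versus DMSO.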

[6] = CCTE_Shafer_MEA_dev_interburst_interval_mean: CCTE's Neural Network Formation Assay for Mean Interburst Interval, Shafer Lab (AID 2284046);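 also: well-mean interburst interval of bursting electrodes as AUC over four recording days; curve fitted for decrease in interburst interval relative to DMSO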
Procedure, shortened: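 Primary rat cortical neurons on PEI-coated 48-well MEA plates (laminin added with cells at plating) (16 electrodes/well), exposed from plating day 0 with renewal at DIV 5 and 9. Mean inter-burst interval averaged over bursting electrodes, AUC across days 5, 7, 9, 12; DMSO baseline.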

[7] = CCTE_Shafer_MEA_dev_inter_network_spike_interval_mean: CCTE's Neural Network Formation Assay for Mean Inter-network Spike Interval, Shafer Lab (AID 2284047);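 as to AC50: potency for a decrease in mean inter-network spike interval below DMSO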
Procedure, shortened: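 Mean time between consecutive network-spike peaks, recorded extracellularly (adaptive spike detection) on DIV 5, 7, 9 and 12, summarized as trapezoidal AUC. Rat cortical cultures on MEAs dosed continuously days 0–12, re-dosed at feeds; loss-of-signal fit relative to DMSO.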

[8] = CCTE_Shafer_MEA_dev_network_spike_number: CCTE's Neural Network Formation Assay for Number of Network Spikes, Shafer Lab (AID 2284048);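 also: synchronized bursts across electrodes counted on days 5 7 9 12 and integrated as AUC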;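 as to AC50: fit as a loss of signal meaning fewer network spikes than DMSO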
Procedure, shortened: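 Primary rat cortical neurons were seeded at 1.5 x 10^5 cells/well on PEI-coated 16-electrode MEA wells with laminin, exposed from plating day 0, compound renewed at DIV 5 and 9. Network spikes were recorded on days 5, 7, 9, 12 and summarized as trapezoidal AUC versus DMSO.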

DIO2 (gene 1734) = test: CCTE_GLTED_hDIO2: CCTE's human Deiodinase 2 (DIO2) Inhibition Assay, Great Lakes Toxicology and Ecology Division (GLTED) Lab (AID 2284050; active = hit-call score of the fitted dose curve at least 0.9, where 1 is the maximum)
Procedure, shortened: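 In this cell-free test, chemicals are exposed to human deiodinase type 2 for 3 hours. Released iodide is determined spectrophotometrically via the Sandell-Kolthoff method, and signal loss relative to DMSO is fitted.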

[9] = CCTE_Shafer_MEA_dev_spike_duration_mean: CCTE's Neural Network Formation Assay for Mean Spike Duration, Shafer Lab (AID 2284051);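 also: mean network spike duration pooled as area under curve over DIV 5 to 12 recordings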;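 as to AC50: potency for a decrease in mean network spike duration versus DMSO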
Procedure, shortened: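 Spontaneous activity was recorded on days 5, 7, 9 and 12 from rat cortical cultures grown on microelectrode arrays and dosed continuously from day 0, with media and compound renewed after the DIV 5 and 9 recordings. Network-spike duration was collapsed by area under the curve.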

[10] = CCTE_Shafer_MEA_dev_network_spike_duration_std: CCTE's Neural Network Formation Assay for Standard Deviation of Network Spike Duration, Shafer Lab (AID 2284052);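 also: hits are decreases in network spike duration SD versus DMSO vehicle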
Procedure, shortened: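 Network spike duration variability was collapsed across recordings on days 5, 7, 9 and 12 by trapezoidal area-under-curve and fitted downward against DMSO. Cultures were rat cortical neurons on PEI-coated MEA plates, dosed continuously from plating, refed with compound DIV 5/9.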

[11] = CCTE_Shafer_MEA_dev_per_network_spike_spike_number_mean: CCTE's Neural Network Formation Assay for Mean Number of Spikes in a Network Spike, Shafer Lab (AID 2284053);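 as to AC50: fitted as decrease in spikes per network spike relative to DMSO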
Procedure, shortened: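 Mean spike count within each network spike, taken in a 0.05 s window at its peak, was recorded on days 5, 7, 9 and 12 and integrated as trapezoidal area under the curve. Rat cortical cultures on MEA plates received continuous compound from day 0, refreshed at medium changes on DIV 5 and 9.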

[12] = CCTE_Shafer_MEA_dev_per_network_spike_spike_percent: CCTE's Neural Network Formation Assay for Percent of Spikes in a Network Spike, Shafer Lab (AID 2284054)
Procedure, shortened: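 Primary rat cortical neurons on 16-electrode MEA wells (PEI-coated, laminin at plating), exposed from day 0 with renewal at DIV 5 and 9; spikes within 0.05 s of network-spike peaks over total spikes, AUC across days 5, 7, 9, 12.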

DIO3 (gene 1735) = test: CCTE_GLTED_hDIO3: CCTE's human Deiodinase 3 (DIO3) Inhibition Assay, Great Lakes Toxicology and Ecology Division (GLTED) Lab (AID 2284055; active = hit-call score of the fitted dose curve at least 0.9, where 1 is the maximum;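 also: potency is for inhibition seen as loss of released iodide signal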)
Procedure, shortened: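 Enzyme activity is tracked as iodide release from substrate by recombinant human DIO3 over 3 h with chemical present. A second Sandell-Kolthoff step converts iodide to an absorbance signal, fitted relative to DMSO.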

[13] = CCTE_Shafer_MEA_dev_LDH: CCTE's Lactate Dehydrogenase Assay for Cytotoxicity in the Neural Network Formation Assay, Shafer Lab (AID 2284068; active = hit-call score of the fitted dose curve at least 0.9, where 1 is the maximum;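 also: exposure for twelve days from plating with re-dosing on DIV 5 and 9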)
Procedure, shortened: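 Primary rat cortical neurons were cultured on PEI-coated MEA plates and exposed from plating through day 12, with compound renewed at medium changes on DIV 5 and 9. LDH activity was read spectrophotometrically; loss of signal versus DMSO indicates reduced viability.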

[14] = CCTE_Shafer_MEA_acute_AB: CCTE's Alamar Blue Assay for Cytotoxicity in the Neural Acute Assay, Shafer Lab (AID 2284069; active = hit-call score of the fitted dose curve at least 0.9, where 1 is the maximum;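 also: active compounds lower the viability signal compared with DMSO wells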)
Procedure, shortened: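 Resazurin reduction (CellTiter Blue, 1:6 in fresh medium) read at ex 544/em 590 nm marks viability loss relative to DMSO. Cells: primary rat cortical neuron networks on microelectrode arrays, treated after baseline recording at 13 or 15 days in vitro.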

[15] = CCTE_Shafer_MEA_dev_AB: CCTE's Alamar Blue Assay for Cytotoxicity in the Neural Network Formation Assay, Shafer Lab (AID 2284083; active = hit-call score of the fitted dose curve at least 0.9, where 1 is the maximum;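 also: resazurin reduction fluorescence as viability of cultured neurons; twelve days of exposure from plating with re-dosing on DIV 5 and 9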)
Procedure, shortened: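 Resazurin fluorescence, relative to DMSO, gauges viability after twelve days of exposure that began at plating of rat cortical neurons (1.5 x 10^5 cells/well, 48-well MEA); treatment renewed with full medium exchange on DIV 5 and 9.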

[16] = CCTE_Deisenroth_AIME_384WELL_CTox_Inactive: Cytotoxicity Assessment (CTOX) in CCTE's 384-well Estrogen Receptor Transactivation Assay without AIME metabolic competence (metabolism negative), Deisenroth Lab (AID 2284039; active = hit-call score of the fitted dose curve at least 0.9, where 1 is the maximum;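 also: cell viability via live-cell protease substrate cleaved to fluorescent probe; cells exposed 24 h to medium preincubated 2 h with alginate-water beads without S9; loss of fluorescence signal means loss of viability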)
Procedure, shortened: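 Fluorescent protease-substrate viability readout after 24 h exposure of VM7Luc4E2 cells to conditioned medium. Chemicals (0.002–200 uM) first sat 2 h over alginate-water beads, no S9. Data fitted bidirectionally, loss of signal meaning viability loss.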

Measured: AC50

C=CCC1=C(C)C(OC(=O)C2C(C=C(C)C)C2(C)C)CC1=O (configuration not stated)
active: [4] 5.72 µM and 14.8 µM | [8] 1150 nM | DIO2 (gene 1734) 44900 nM | [11] 24.5 µM | [12] 4.76 µM | DIO3 (gene 1735) 40900 nM | [13] 23.6 µM | [15] 22.8 µM
inactive: [1] | [2] | [3] | [5] | [6] | [7] | [8] | [9] | [10] | [11] | [12] | [14] | [15]

CCc1nn(C)c(C(=O)NCc2ccc(C(C)(C)C)cc2)c1Cl
inactive: [16] | [2]

C=CC1(C)OC(=O)N(c2cc(Cl)cc(Cl)c2)C1=O (configuration not stated)
active: [1] 63400 nM | [2] 42400 nM | [4] 21.6 µM
not listed: DIO2 (gene 1734) | DIO3 (gene 1735) | [14]
inactive: all other assays above

N#Cc1cc(Br)c(O)c(Br)c1
inactive: [16] | [2]

C#CCOS(=O)OC1CCCCC1Oc1ccc(C(C)(C)C)cc1 (configuration not stated)
inactive: [16] | [2] | [14]

CC(C)(C)c1ccc(CSc2cnn(C(C)(C)C)c(=O)c2Cl)cc1
inactive: [16] | [2]
active: [3] 4.9 nM | [4] 0.00281 µM | [5] 4.98 nM | [6] 3 nM | [7] 2.8 nM | [8] 2.16 nM | [9] 1.63 nM | [10] 0.239 nM | [11] 0.00169 µM | [12] 0.00179 µM | [13] 0.00284 µM | [15] 0.0115 µM

COC(=O)N(OC)c1ccccc1COc1ccn(-c2ccc(Cl)cc2)n1
inactive: [1] | [2] | [3] | [7] | [8] | [10] | [14]
active: [16] 19800 nM | [3] 91.4 nM | [4] 123 nM and 13 nM | [5] 269 nM and 50 nM | [6] 264 nM and 13.7 nM | [7] 128 nM | [8] 66.9 nM | [9] 88.7 nM and 9.7 nM | [10] 78.8 nM | [11] 82.2 nM and 11 nM | [12] 157 nM and 13.6 nM | [13] 54.7 nM and 5.99 nM | [15] 120 nM and 25.3 nM

CC1=C(C(=O)Nc2ccccc2)SCCO1
inactive: [1] | [2]

O=C(O)c1nc(Cl)ccc1Cl
inactive: [1] | [2] | [14]

CCOC(=O)CC(SP(=S)(OC)OC)C(=O)OCC (configuration not stated)
active: [3] 22.7 µM and 2.98 µM | [4] 14.9 µM and 4.64 µM | [5] 3720 nM | [6] 16.8 µM and 15 µM | [8] 11700 nM | [9] 13.1 µM and 4.76 µM | [10] 13300 nM | [11] 13 µM and 8.1 µM | [12] 11 µM and 3.69 µM | [13] 19.9 µM and 24.6 µM | [15] 22.9 µM and 25.1 µM
inactive: [5] | [7] | [8] | [10]
